Pf apPOL block = Pf-apPOL DNA polymerase inhibition. AID 1794808. inhibition, % at 10 µM. 210,000 compounds, 0.25% hits. Recombinant Pf-apPOL, molecular beacon fluorescence, 1.5 h
mHTT CaM bind = mHTT-calmodulin interaction abrogation; AlphaScreen His-mHTT/GST-CaM binding, luminescence; 190,000 compounds, 3.6% hits; inhibition, % at 15 µM;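 note: 0% = both proteins with DMSO and 100% = one protein alone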
Target sequence (P42858 whole entry, looked up, stated change not applied): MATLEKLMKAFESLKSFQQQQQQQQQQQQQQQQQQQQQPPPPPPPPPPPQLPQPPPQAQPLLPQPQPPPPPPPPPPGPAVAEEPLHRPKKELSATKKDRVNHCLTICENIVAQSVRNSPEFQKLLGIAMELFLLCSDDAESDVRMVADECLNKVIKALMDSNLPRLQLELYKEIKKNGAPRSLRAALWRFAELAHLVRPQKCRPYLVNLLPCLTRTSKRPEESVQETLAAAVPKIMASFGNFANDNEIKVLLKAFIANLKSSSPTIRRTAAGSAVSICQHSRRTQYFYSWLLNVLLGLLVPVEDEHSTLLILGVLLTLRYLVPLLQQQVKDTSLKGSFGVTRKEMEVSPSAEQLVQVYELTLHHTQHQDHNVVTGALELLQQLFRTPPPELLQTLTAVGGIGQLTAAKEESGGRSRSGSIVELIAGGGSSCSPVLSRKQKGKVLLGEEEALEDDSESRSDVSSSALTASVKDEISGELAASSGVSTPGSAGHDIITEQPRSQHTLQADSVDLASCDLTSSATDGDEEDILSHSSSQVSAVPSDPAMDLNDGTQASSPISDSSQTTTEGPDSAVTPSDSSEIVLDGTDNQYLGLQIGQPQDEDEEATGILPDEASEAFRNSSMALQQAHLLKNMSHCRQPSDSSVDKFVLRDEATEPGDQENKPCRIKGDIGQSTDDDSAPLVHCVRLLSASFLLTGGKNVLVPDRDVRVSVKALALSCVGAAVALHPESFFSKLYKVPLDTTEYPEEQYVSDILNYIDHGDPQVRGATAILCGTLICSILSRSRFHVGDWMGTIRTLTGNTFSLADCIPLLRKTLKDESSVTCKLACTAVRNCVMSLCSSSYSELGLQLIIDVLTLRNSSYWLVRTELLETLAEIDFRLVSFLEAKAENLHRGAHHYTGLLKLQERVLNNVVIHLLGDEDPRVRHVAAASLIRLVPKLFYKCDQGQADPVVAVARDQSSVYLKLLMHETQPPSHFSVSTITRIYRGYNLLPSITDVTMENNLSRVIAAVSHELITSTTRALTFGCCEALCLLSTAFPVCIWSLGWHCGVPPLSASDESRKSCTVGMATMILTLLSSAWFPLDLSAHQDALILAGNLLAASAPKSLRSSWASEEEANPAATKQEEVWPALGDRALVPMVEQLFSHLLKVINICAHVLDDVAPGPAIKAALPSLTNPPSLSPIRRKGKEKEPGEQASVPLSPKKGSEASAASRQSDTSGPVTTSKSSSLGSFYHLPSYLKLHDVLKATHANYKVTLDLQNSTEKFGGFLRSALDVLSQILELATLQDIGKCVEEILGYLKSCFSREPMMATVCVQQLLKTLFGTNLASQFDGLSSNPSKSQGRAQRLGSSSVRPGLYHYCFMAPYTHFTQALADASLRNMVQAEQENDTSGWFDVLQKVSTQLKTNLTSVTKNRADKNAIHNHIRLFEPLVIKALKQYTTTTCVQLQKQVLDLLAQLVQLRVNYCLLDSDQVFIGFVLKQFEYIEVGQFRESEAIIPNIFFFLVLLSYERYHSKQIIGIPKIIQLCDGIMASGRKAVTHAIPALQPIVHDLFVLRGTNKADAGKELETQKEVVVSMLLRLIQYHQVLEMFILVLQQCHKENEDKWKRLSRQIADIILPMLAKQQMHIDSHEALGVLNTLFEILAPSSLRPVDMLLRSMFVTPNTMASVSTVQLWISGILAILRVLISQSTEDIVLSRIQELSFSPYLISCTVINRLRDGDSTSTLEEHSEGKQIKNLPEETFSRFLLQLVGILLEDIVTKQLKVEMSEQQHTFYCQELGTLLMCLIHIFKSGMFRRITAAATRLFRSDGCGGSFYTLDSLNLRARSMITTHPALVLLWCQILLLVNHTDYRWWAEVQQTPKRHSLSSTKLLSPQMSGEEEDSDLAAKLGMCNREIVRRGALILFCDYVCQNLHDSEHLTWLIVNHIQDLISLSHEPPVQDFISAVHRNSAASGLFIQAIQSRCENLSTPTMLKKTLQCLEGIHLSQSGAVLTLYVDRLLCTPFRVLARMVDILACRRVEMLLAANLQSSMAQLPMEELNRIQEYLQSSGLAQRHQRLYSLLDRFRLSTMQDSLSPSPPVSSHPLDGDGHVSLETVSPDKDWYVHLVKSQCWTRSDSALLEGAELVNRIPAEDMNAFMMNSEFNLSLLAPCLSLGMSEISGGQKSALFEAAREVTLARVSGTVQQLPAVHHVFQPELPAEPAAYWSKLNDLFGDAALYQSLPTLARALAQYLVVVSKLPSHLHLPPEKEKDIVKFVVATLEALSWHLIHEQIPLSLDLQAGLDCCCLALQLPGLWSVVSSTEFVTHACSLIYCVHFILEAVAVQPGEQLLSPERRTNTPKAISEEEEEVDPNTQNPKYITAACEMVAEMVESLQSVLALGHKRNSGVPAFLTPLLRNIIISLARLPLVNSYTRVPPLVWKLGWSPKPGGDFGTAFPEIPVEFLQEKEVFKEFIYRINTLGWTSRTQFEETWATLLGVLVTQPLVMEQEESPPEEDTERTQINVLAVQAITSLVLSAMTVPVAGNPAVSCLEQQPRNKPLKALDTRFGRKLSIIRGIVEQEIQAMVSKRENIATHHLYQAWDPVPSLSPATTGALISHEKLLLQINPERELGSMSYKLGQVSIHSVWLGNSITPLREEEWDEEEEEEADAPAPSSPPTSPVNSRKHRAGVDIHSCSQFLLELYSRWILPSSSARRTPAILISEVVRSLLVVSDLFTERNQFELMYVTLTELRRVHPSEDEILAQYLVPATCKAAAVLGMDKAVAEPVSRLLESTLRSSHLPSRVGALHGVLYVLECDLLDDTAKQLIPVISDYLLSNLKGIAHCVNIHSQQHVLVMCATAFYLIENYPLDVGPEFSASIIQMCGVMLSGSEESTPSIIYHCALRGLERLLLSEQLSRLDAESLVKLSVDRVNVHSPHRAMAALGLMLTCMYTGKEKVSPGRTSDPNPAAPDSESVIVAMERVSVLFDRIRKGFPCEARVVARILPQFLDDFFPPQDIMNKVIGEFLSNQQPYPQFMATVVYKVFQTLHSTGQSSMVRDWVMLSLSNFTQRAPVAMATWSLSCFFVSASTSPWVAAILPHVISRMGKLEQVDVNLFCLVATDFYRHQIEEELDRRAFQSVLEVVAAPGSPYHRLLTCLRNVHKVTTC
* hit, by the source's call; ! = not confirmed by another sample. In the library only some 3.6% were active in any assay of this set; here they are far more common. Cut-off read from the data, not from the text of the source: active = inhibition above about 50%; inactive = the rest.

For COc1ccc(C(=O)NC(c2ccc(OC)c(OC)c2)c2cc(Cl)c3cccnc3c2O)cc1 (stereo not drawn) the results were Pf apPOL block 2 and mHTT CaM bind 72*.
`c1cncc(-c2noc(-c3cccnc3)n2)c1` gave Pf apPOL block -6 and mHTT CaM bind -1.
COC(=O)c1ccc(Cl)cc1NC(=O)N1CC2CCCN2c2ccccc21 (stereo not drawn) was read as Pf apPOL block 5 and mHTT CaM bind 46.
Cc1ccc(C(=O)ON=C2C=CC(=NOC(=O)c3ccccc3Br)C=C2)cc1 was read as Pf apPOL block -1 and mHTT CaM bind 4.
`CCCN1C(=O)S/C(=C/c2cn(CC(=O)N3CCOCC3)c3ccccc23)C1=O` gave Pf apPOL block -2 and mHTT CaM bind 19.
CCCc1nc2cccnc2n1C1CCN(C(=O)CCc2ccc(OC)cc2)C1 (stereo not drawn) was read as Pf apPOL block -5 and mHTT CaM bind 11.
`CC(C)c1cc(C2CCCN2C(=O)C2CCCC2)no1` (stereo not drawn) gave Pf apPOL block 1 and mHTT CaM bind -1.
O=C(C1CCCC1)N1CCC(Cc2nnc(-c3ccccc3)o2)CC1 was read as Pf apPOL block -1 and mHTT CaM bind 2.
O=C(NCCc1c[nH]c2ccccc12)c1csc(NS(=O)(=O)c2cccs2)n1 was read as Pf apPOL block -13 and mHTT CaM bind -10.
`CCN1c2cc(C)ccc2-n2cccc2C12CCN(C(=O)NC(C)C)CC2` gave Pf apPOL block 2 and mHTT CaM bind 99*.
NS(=O)(=O)c1ccc(NC(=O)CCC2CCCC2)cc1 was read as Pf apPOL block -1 and mHTT CaM bind 8.
Screening O=C1CCCc2oc3ccc(NS(=O)(=O)c4cc([N+](=O)[O-])ccc4Cl)cc3c21 returned Pf apPOL block 10 and mHTT CaM bind 27.
Screening CCCNC(=O)c1ccc2ncc3c(=O)n(-c4ccc(Cl)cc4)[nH]c3c2c1 returned Pf apPOL block -2 and mHTT CaM bind 58*.
Screening Cc1ccnc(NC(c2ccccc2C)c2ccc3cccnc3c2O)c1 (stereo not drawn) returned Pf apPOL block -11 and mHTT CaM bind 99*.
`O=C(Nc1cccc(F)c1)C1CC(=O)N(CCc2c[nH]c3ccc(F)cc23)C1` (stereo not drawn) gave Pf apPOL block -4 and mHTT CaM bind 18.
For NS(=O)(=O)c1ccc(NC(=O)c2ccc(N3C(=O)CCC3=O)cc2)cc1 the results were Pf apPOL block -14 and mHTT CaM bind 8.
CCOC(=O)N1CCc2c(sc(N)c2C(=O)Nc2cc(OC)ccc2OC)C1 was read as Pf apPOL block -8 and mHTT CaM bind 54*.
Screening CCc1ccc(C2CC(c3ccccc3OC)n3ncnc3N2)cc1 (stereo not drawn) returned Pf apPOL block 3 and mHTT CaM bind 1.
O=C(Nc1ccc(C(F)(F)F)cc1)C(NS(=O)(=O)c1cccs1)c1ccccc1 (stereo not drawn) was read as Pf apPOL block -1 and mHTT CaM bind 84*.
`COc1cc(/C=C(\C#N)c2nc3ccccc3[nH]2)cc(Br)c1O` gave Pf apPOL block 8 and mHTT CaM bind 1.
N#CC1=CN(c2ccc(Cl)cc2Cl)c2ccccc2S1(=O)=O was read as Pf apPOL block 1 and mHTT CaM bind -2.
Screening COc1ccc(OC)c(N2C(=O)CC(N3CCN(c4ccc(F)cc4)CC3)C2=O)c1 (stereo not drawn) returned Pf apPOL block -3 and mHTT CaM bind 1.
Cc1nc2ccc3nc(NC(=O)c4ccccc4Cl)sc3c2s1 was read as Pf apPOL block -7 and mHTT CaM bind 72*!.
COc1ccc(N2CCN(CC(O)c3cccc(OC)c3)CC2)cc1 (stereo not drawn) was read as Pf apPOL block -5 and mHTT CaM bind 1.
O=C(Nc1nc(-c2cc3ccccc3oc2=O)cs1)c1ccc(F)cc1 was read as Pf apPOL block -2 and mHTT CaM bind -1.
Screening Cc1ccnc(SCC(=O)N2CCc3ccccc3C2)n1 returned Pf apPOL block -43 and mHTT CaM bind -5.
`COc1ccc(C2C(C#N)=C(N)Oc3n[nH]c(-c4ccc(OC)c(OC)c4)c32)cc1O` (stereo not drawn) gave Pf apPOL block -1 and mHTT CaM bind 10.
`NC(=O)c1ccc(-c2ccc(N3C(c4ccsc4)=Cc4ccc(F)cc4C3CC(=O)c3ccco3)cc2)cc1` (stereo not drawn) gave Pf apPOL block -2 and mHTT CaM bind 58*.
CN(C)CC1CN(C(=O)NCc2ccco2)CC12CCOCC2 (stereo not drawn) was read as Pf apPOL block 1 and mHTT CaM bind 1.
`O=[N+]([O-])c1cc(Br)c(O)c(/C=C/c2ccc3cccc(O)c3n2)c1` gave Pf apPOL block -11 and mHTT CaM bind 83*.
Screening COc1cccc(C2=N/C(=C/c3cccc(OC)c3OC)C(=O)O2)c1 returned Pf apPOL block 4 and mHTT CaM bind 8.

Screens from PubChem BioAssay.
